Test [1] in a line: Nuclear factor erythroid 2-related factor 2/antioxidant responsive element (Nrf2/ARE) small molecule agonists: luciferase reporter gene qHTS assay in human keratinocytes (AID 1919969). Further: nearly all actives have a fitted effect of over 35% in size. On the technique in general: In a reporter assay the amount or activity of a reporter protein is the signal.
For test [2], the target named is Gonadotropin-releasing hormone receptor (Homo sapiens) (UniProt P30968). As to the kind of experiment: Human gonadotropin-releasing hormone receptor (GnRHR) small molecule agonists, calcium flux assay in GnRHR-HEK293 cells (AID 1920063). Further: nearly all actives have a fitted effect of over 35% in size. Further: potency means the concentration at half of the fitted maximal effect. The method, boiled down:
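Cells: HEK293 stably expressing human GnRHR. Steps: overnight (18 h) culture, 1 h calcium dye loading at 37 C, compound addition, kinetic fluorescence read at 480/540 nm. Each compound tested at 15 concentrations in triplicate.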
In general terms: Calcium flux is commonly read through the fluorescence of an indicator in the cells.

The target in test [3] is KiSS-1 receptor (Homo sapiens) (UniProt Q969F8). The experiment in a line: Human kisspeptin (KISS1R) small molecule agonists, calcium flux assay in KISS1R-HEK293 cells (AID 1920064; active means well fitted activation curve with a large enough effect in the repeat runs; further: potency means the concentration at half of the fitted maximal effect). The method, boiled down: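 Cells plated and incubated 18 h; dye added, 1 h at 37 C; compounds in DMSO pinned in; signal read at 480/540 nm every second for 3 min. Each compound tested at 15 concentrations in triplicate.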

Test [4] in a line: p53 small molecule agonists, cell-based qHTS assay with human liver microsomes (AID 1963577).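 Further: p53 response element beta-lactamase reporter cells with liver microsomes plus NADPH.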 In short, it runs like this:
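HLM-supplemented p53RE-bla reporter assay: 16 h compound exposure at 37 C, microsomes and NADPH each 0.5 mg/mL final, read by fluorescence intensity.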
(In qHTS, concentration-response curves come from the screen itself.)

Test [5] is described as follows: p53 small molecule agonists, cell-based qHTS assay with rat liver microsomes (AID 1963578). In short, it runs like this: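 Quantitative HTS of the Tox21 10K library: p53RE-bla cells, rat liver microsomes plus NADPH at 0.5 mg/mL final each, 16 h at 37 C, beta-lactamase fluorescence detection.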
The nature of test [6]: p53 small molecule agonists, cell-based qHTS assay with human liver microsomes: qHTS cell viability counter screen (AID 1963579). Further: nearly all actives have a fitted effect of over 45% in size. The method, boiled down: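 Viability of p53RE-bla cells is measured as CellTiter-Glo luminescence following a 16 h, 37 C incubation with compound, liver microsomes from human donors and NADPH.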
Test [7] in a line: p53 small molecule agonists, cell-based qHTS assay with rat liver microsomes: qHTS cell viability counter screen (AID 1963580). Further: nearly all actives have a fitted effect of over 45% in size. In short, it runs like this: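 In HCT-116 cells carrying a p53 response element-bla reporter, compounds were metabolically activated in situ by rat liver microsomes with NADPH over 16 h. Cell ATP content then served as the cytotoxicity measure.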
A short description of test [8]: p53 small molecule agonists, cell-based qHTS assay: qHTS cell viability counter screen (AID 1963581). Further: nearly all actives have a fitted effect of over 45% in size. The method, boiled down: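 Cells: HCT-116 with p53 response element-driven beta-lactamase. Treatment: 16 h, 37 C, compounds in DMSO. Read: CellTiter-Glo luminescence after 30 min RT.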
The nature of test [9]: p53 small molecule agonists, cell-based qHTS assay (AID 1963582; active means well fitted activation curve with a large enough effect in the signal ratio in the repeat runs, not every such curve was filed as active; the % refers to the signal ratio). The method, boiled down:
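Quantitative HTS in p53RE-bla cells: after a 5 h settling period, compounds delivered in DMSO were left on cells for 16 h at 37 C, and reporter induction was measured as fluorescence following 2 h substrate loading.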

The target of test [10] is 5-hydroxytryptamine receptor 2A (Homo sapiens) (UniProt P28223). The experiment in a line: 5-hydroxytryptamine receptor 2A (HTR2A) small molecule antagonists, cell-based qHTS assay (AID 1963586). Further: nearly all actives have a fitted effect of over 45% in size. Further: potency means the concentration at half of the fitted maximal effect. In short, it runs like this: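 Antagonist-mode intracellular calcium assay: DOI (4 nM) added after 5 min compound pre-incubation at room temperature to dye-loaded HTR2A-CHO cells. Fluorescence followed for 3 min, sampled every second.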

Test [11] has the same target. As to the kind of experiment: 5-hydroxytryptamine receptor 2A (HTR2A) small molecule agonists, cell-based qHTS assay (AID 1963587). Further: nearly all actives have a fitted effect of over 30% in size. Further: potency means the concentration at half of the fitted maximal effect. The method, boiled down:
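HTR2A-CHO cells, plated 18 h at 37 C/5% CO2, dye-loaded 1 h at 37 C; compounds in DMSO added by pin tool (agonist mode). Intracellular calcium flux read as kinetic fluorescence on FDSS over 2 min at 1 s intervals.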

Test [12] deals with Muscarinic acetylcholine receptor M1 (Homo sapiens) (UniProt P11229). As to the kind of experiment: Cholinergic receptor muscarinic 1 (CHRM1) small molecule antagonists, cell-based qHTS assay (AID 1963588). Further: nearly all actives have a fitted effect of over 40% in size. The method, boiled down: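 CHRM1-CHO calcium-flux assay, antagonist mode. Cells were seeded 18 h, dye-loaded 1 h at 37 C and given compound for 5 min at RT, then acetylcholine was added at 50nM. FDSS fluorescence was read 3 min; 15 concentrations, three runs.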

Test [13] has the same target. As to the kind of experiment: Cholinergic receptor muscarinic 1 (CHRM1) small molecule agonists, cell-based qHTS assay (AID 1963589). Further: nearly all actives have a fitted effect of over 35% in size. Further: potency means the concentration at half of the fitted maximal effect. The method, boiled down:
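Agonist-mode qHTS in CHO cells stably carrying human muscarinic M1. Intracellular calcium is tracked by fluorescence every second after compound transfer; each compound runs at 15 concentrations in three independent runs.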

The nature of test [14]: cAMP Responsive Elements (CRE) small molecule agonists, cell-based qHTS assay (AID 1963590). In short, it runs like this: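 Agonist mode qHTS in CRE-bla HEK 293T cells: compounds dosed from DMSO for 3 h at 37 C/5% CO2, followed by LiveBLAzer B/G FRET substrate for 2 h at room temperature.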
Test [15] in a line: cAMP Responsive Elements (CRE) small molecule antagonists, cell-based qHTS assay (AID 1963591; active means well fitted inhibition curve with a large enough effect in the signal ratio in the repeat runs, not every such curve was filed as active; the % refers to the signal ratio). The method, boiled down: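 Antagonist mode: test compounds are co-incubated with the adenylyl cyclase activator NKH477 (0.25 uM final) on CRE-bla HEK293T cells for 3 h at 37 °C, followed by LiveBLAzer substrate loading.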
Test [16] concerns the target Beta-2 adrenergic receptor (Homo sapiens) (UniProt P07550). As to the kind of experiment: Adrenergic beta2 receptor (ADRB2) small molecule antagonists, cell-based qHTS assay (AID 1963592). Further: nearly all actives have a fitted effect of over 50% in size. Further: potency means the concentration at half of the fitted maximal effect. In short, it runs like this: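 Cells (CHO, stable ADRB2 overexpression) incubated 18-20hr at 37C; compounds added from DMSO; agonist mix (1nM isoproterenol, 100uM IBMX, 25uM Ro-20-1724) added; 0.5hr RT; d2-cAMP and anti-cAMP-cryptate added; 1hr RT; 665/615 nm read.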

Test [17] deals with D(2) dopamine receptor (Homo sapiens) (UniProt P14416). The experiment in a line: Dopamine D2 receptor (DRD2) small molecule agonists, cell-based qHTS assay (AID 1963594). Further: nearly all actives have a fitted effect of over 35% in size. Further: potency means the concentration at half of the fitted maximal effect. The method, boiled down:
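HEK293 cells stably expressing DRD2 were cultured 24 h at 37 C, then given Ro20-1724 (0.1 mM final) and compounds for 10 min at room temperature. NKH477 (200nM) was then added for 30 min. cAMP was read by HTRF.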

Test [18] has the same target. The experiment in a line: Dopamine D2 receptor (DRD2) small molecule antagonists, cell-based qHTS assay (AID 1963595; active means well fitted inhibition curve with a large enough effect in the signal ratio in the repeat runs, with a control signal flat; the % refers to the signal ratio). The method, boiled down:
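HTRF cAMP read-out at 665 and 620 nm emission (340 nm excitation). Antagonist mode: compounds were tested against 12 nM quinpirole in DRD2-HEK293 cells, with 200 nM NKH477 raising cAMP and 0.1 mM Ro20-1724 blocking its breakdown.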

Test [19] deals with Beta-2 adrenergic receptor (Homo sapiens) (UniProt P07550). The experiment in a line: Adrenergic beta2 receptor (ADRB2) small molecule agonists, cell-based qHTS assay (AID 1963593).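 Further: CHO cells stably overexpressing human ADRB2.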 In short, it runs like this:
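CHO cells stably over-expressing ADRB2 were plated overnight at 37C, then dosed with compounds plus a stimulation mix containing 100uM IBMX and 25uM Ro-20-1724 for 0.5hr at room temperature. cAMP was measured by HTRF competition, 1hr.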

Test [20] in a line: G protein-coupled receptor (GPCR) small molecule agonists, calcium flux assay: HEK293 wild type cell line counter screen (AID 1920065). Further: potency means the concentration at half of the fitted maximal effect. In short, it runs like this:
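Counter-screen of the Tox21 10K library for non-specific calcium release: dye-loaded cells received compounds in DMSO and were monitored by kinetic fluorescence (480/540 nm, 3 min). Fifteen concentrations, run in triplicate.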

“And” between values parts separate entries of the source, which are not always exact repeats. Identical values can stand only once. Inconclusive results are not listed. Some compounds were tested as several samples or in several runs, with calls that do not always agree. The source made the active and inactive calls. Unless noted, the call rests on the fitted dose curve.

This passage reports Potency results from PubChem BioAssay (Tox21).
On the % scale 0 is the no-effect control and ±100 the full control effect.

Chain of Gonadotropin-releasing hormone receptor (Homo sapiens) (P30968 whole entry, looked up): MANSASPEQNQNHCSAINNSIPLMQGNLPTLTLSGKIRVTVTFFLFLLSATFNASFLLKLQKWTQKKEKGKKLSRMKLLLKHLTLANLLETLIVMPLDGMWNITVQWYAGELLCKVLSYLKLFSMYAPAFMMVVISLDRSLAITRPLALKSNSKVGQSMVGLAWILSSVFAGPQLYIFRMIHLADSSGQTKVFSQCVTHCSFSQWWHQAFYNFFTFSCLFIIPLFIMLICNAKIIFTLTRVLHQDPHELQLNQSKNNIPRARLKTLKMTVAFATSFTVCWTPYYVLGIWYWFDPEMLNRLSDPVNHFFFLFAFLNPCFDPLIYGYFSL
Chain of 5-hydroxytryptamine receptor 2A (Homo sapiens) (P28223 whole entry, looked up): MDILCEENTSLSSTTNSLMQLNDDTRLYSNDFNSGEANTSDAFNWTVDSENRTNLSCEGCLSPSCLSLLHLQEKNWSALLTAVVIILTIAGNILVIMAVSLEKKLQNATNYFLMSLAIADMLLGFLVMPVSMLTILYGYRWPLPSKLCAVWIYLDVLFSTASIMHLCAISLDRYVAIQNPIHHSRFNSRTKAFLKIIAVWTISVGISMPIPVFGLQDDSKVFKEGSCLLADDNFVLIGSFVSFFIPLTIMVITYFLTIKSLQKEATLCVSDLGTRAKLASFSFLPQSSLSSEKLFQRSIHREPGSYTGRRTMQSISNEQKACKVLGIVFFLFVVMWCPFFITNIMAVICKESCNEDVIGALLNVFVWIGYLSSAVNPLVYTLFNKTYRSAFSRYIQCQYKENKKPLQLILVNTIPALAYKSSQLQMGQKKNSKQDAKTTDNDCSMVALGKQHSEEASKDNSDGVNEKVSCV
Chain of KiSS-1 receptor (Homo sapiens) (Q969F8 whole entry, looked up): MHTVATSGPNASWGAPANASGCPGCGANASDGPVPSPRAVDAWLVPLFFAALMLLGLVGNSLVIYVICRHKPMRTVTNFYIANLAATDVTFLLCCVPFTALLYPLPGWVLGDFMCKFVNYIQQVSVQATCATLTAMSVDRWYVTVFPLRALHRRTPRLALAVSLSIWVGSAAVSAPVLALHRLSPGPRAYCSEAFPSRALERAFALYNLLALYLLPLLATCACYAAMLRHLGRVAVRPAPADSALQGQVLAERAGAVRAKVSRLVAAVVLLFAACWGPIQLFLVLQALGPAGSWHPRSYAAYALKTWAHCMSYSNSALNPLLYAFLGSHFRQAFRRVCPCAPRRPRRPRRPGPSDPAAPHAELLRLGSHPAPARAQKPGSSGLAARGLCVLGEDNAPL
Chain of D(2) dopamine receptor (Homo sapiens) (P14416 whole entry, looked up): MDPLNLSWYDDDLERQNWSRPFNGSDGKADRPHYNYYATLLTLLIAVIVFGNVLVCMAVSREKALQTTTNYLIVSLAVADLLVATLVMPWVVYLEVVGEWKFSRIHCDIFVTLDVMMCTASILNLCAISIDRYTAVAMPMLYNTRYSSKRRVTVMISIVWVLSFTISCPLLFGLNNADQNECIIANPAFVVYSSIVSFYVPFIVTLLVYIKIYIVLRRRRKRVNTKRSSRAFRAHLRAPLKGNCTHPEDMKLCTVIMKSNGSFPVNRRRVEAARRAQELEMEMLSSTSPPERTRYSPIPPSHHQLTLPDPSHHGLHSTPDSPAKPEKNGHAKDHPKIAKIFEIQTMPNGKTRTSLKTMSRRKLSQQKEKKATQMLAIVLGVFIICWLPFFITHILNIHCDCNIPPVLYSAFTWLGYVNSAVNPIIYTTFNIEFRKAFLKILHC
Chain of Beta-2 adrenergic receptor (Homo sapiens) (P07550 whole entry, looked up): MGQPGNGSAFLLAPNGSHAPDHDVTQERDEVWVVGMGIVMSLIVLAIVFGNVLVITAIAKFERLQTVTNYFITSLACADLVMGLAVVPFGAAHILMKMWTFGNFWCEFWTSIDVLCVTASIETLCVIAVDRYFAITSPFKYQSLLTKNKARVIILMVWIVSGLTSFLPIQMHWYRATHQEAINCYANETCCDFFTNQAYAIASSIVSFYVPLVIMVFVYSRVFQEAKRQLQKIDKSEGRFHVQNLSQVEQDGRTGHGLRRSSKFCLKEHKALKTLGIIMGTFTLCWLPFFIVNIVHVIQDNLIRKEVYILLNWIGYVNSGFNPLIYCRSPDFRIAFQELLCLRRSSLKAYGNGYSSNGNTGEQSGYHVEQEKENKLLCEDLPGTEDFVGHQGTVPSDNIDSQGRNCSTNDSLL
Chain of Muscarinic acetylcholine receptor M1 (Homo sapiens) (P11229 whole entry, looked up): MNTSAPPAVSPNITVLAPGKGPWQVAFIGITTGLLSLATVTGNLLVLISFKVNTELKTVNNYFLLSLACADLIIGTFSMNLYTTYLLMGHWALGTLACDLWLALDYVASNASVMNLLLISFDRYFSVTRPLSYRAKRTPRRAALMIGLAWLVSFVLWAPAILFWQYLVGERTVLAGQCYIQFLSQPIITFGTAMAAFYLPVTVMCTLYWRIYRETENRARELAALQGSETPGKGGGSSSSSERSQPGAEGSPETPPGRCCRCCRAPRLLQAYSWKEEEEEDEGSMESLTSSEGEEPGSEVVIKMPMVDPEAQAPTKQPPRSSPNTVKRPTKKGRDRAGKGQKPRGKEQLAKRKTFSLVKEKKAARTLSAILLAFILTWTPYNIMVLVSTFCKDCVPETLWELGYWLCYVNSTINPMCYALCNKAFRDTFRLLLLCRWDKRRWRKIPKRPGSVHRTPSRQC

Turning to `Cc1ccc(C)c(C)c1`, the Potency entry in test [1], in test [2], in test [3], in test [4], in test [5] and in test [6] was “inactive” each time. Further, the Potency entry in test [7], in test [8], in test [9], in test [10], in test [11] and in test [12] was “inactive” throughout. Besides, the Potency result in test [13], in test [14], in [15], in test [16], in test [17] and in [18] was “inactive” in each case.

`O=C(c1ccccc1)C(O)c1ccccc1` (stereo unspecified): the Potency result in test [1], in [2], in test [3], in test [8], in test [11] and in [12] was “inactive” throughout. Moreover, the Potency result in test [13], in test [14], in [15], in [16], in test [19] and in [17] was “inactive” each time. In addition, in test [18], the Potency result was “inactive”. The Potency entry in test [10] was “inactive and 729 nM (active)”.

For the molecule `NNC(=O)c1ccncc1`, the Potency result in test [1], in test [2], in test [3], in test [4], in test [5] and in test [6] was “inactive” throughout. The Potency entry in [7], in test [8], in [9], in test [14], in test [15] and in test [16] was “inactive” throughout. For the same molecule, the Potency result in test [19], in test [17] and in [18] was “inactive” in each case.

As to `C=CC(=O)OCCCCCCCC(C)C`, the Potency result in test [1], in test [3], in test [20], in [4], in [5] and in test [6] was “inactive” throughout. The Potency result in [7], in test [8], in [9], in test [10], in test [11] and in [12] was “inactive” each time. The Potency result in test [13], in test [14], in [15], in test [16], in test [17] and in test [18] was “inactive” each time.

Turning to `O=C1OC2(c3ccccc31)c1cc(I)c(O)c(I)c1Oc1c2cc(I)c(O)c1I`, the Potency in [2] was 22.1 µM (active) [middle of 4 runs]; in [3], 31.3 µM (active) and 26.8 µM (active); in test [20], 39 µM (active) and 22.1 µM (active) and 19 µM (active); in [11] it was 31.3 µM (active) [middle of 4 runs]; in [13], 33.4 µM (active) [middle of 4 runs]; in test [16], 33.5 µM (active). In addition, the Potency in test [17] is 39 µM (active) and 31 µM (active). Moreover, the Potency result in test [4], in test [5], in [6], in [7], in test [8] and in test [9] was “inactive” in each case. The Potency result in test [12], in test [14] and in test [15] was “inactive” each time.

Take `ClC/C=C/CCl`: the Potency entry in [2], in test [3], in test [20], in test [4], in [5] and in test [6] was “inactive” in each case. The Potency result in test [7], in [8], in [9], in [10], in [11] and in test [12] was “inactive” in each case. Moreover, the Potency result in [13], in test [14], in test [15], in test [16], in test [19] and in test [17] was “inactive” in each case. The Potency result in test [18] was “inactive”.

`O=C(O)Cn1c(=O)n(Cc2ccc(Br)cc2F)c(=O)c2ccc(Cl)cc21`: the Potency result in test [1], in [3], in test [20], in test [4], in test [5] and in test [6] was “inactive” in each case. Also, the Potency result in test [7], in [8], in test [9], in [10], in [11] and in [12] was “inactive” in each case. The Potency result in test [13], in test [14], in [15], in [16], in test [19] and in [17] was “inactive” throughout. Also, the Potency result in [18] is “inactive”.

In the case of `COC1=CC(=O)C[C@@H](C)[C@]12Oc1c(Cl)c(OC)cc(OC)c1C2=O`, the Potency result in [1], in test [2], in test [3], in test [20], in [6] and in [7] was “inactive” throughout. Also, the Potency entry in [14], in test [15], in test [16], in test [19], in [17] and in [18] was “inactive” in each case.
